Reference: PubChem BioAssay AID1851 (National Center for Advancing Translational Sciences (NCATS), 2009)
The whole screen tested about 16,000 compounds, of which about 5,100 (32%) were called active. Inconclusive results (about 25%) are left out. Calls come from the whole dose curve; as a rule, active = well fitted curve in the direction sought with a large enough effect; inconclusive = small, poorly fitted or top-dose-only effect, or effect the other way; inactive = no such curve, though single readings can be large or run the other way. Some of the results follow.

Molecular target: Cytochrome P450 3A4 (Homo sapiens) (UniProt P08684)
Sequence (P08684 whole entry, looked up): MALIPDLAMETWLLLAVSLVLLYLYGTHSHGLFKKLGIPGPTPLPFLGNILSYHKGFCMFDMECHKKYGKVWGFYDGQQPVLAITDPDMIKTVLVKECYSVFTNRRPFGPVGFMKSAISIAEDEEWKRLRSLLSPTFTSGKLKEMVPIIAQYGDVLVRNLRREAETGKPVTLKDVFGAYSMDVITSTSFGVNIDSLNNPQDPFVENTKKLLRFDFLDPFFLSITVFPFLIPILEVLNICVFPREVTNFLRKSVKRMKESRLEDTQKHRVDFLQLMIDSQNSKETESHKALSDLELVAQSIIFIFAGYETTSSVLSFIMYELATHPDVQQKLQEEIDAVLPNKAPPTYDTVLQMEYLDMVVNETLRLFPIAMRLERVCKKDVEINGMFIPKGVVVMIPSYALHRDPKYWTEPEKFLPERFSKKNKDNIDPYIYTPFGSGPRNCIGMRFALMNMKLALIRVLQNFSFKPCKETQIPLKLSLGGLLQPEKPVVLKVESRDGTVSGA
Assay: Cytochrome panel assay with activity outcomes
Conditions: recombinant CYP, pro-luciferin dealkylation, luminescence, p450-cyp3a4; series mostly up to 57.1 µM
% is set by controls: 0 for no effect and ±100 for the full control effect.

AC50, active:
CCOC(=O)C(C(=O)NCc1ccc(C)cc1)c1ncc(C(F)(F)F)cc1Cl (stereo not drawn) 1.26 µM, CN(CCCNC(=O)C1CCC(=O)N1Cc1ccccc1Cl)c1ccccc1 (stereo not drawn) 7.08 µM, CN(C)Cc1ccccc1-c1nccc(N(C)C)n1 10 µM, C=CCSc1nc2ccccc2n1C(=O)/C=C/c1cc(OC)c(OC)c(OC)c1 7.94 µM, COc1ccc(CCNC(=O)CCN2C(=O)COc3ccc(C)cc32)cc1OC 2.24 µM, CCOC(=O)c1c(C)nc2c(c1-c1ccc(OC)cc1)C(=O)CC(C)(C)C2 10 µM, COc1ccc(CNc2nc(-c3ccccc3CN(C)C)nc3ccccc23)c(OC)c1 7.94 µM, CC(C)NC(=O)N1CCCC2(CCN(C(=O)c3cc(C(F)(F)F)cc(C(F)(F)F)c3)CC2)C1 25.1 µM, CS(=O)(=O)N1N=C(c2ccc(Br)cc2)CC1c1ccc2c(c1)OCO2 (stereo not drawn) 1.78 µM, COc1ccccc1NCc1nnc(SCC(=O)N/N=C/c2ccco2)n1-c1ccc(Cl)cc1Cl 5.01 µM, N#CC(c1ccc(Cl)cc1)(c1ncc(C(F)(F)F)cc1Cl)N1CCOCC1 (stereo not drawn) 12.6 µM, CN(C)c1ccc(-c2nc(NCCc3cnc[nH]3)c3ccccc3n2)cc1 2.51 µM

AC50, inactive:
Cc1cc(OCCNCCO)cc(C)c1Cl, CCOC(=O)[C@H](CCc1ccccc1)N[C@@H](C)C(=O)N1CCC[C@H]1C(=O)O, CC(=O)Nc1ccc([N+](=O)[O-])cn1, O=C(O)C1CCCN1C(=O)OCc1ccccc1 (stereo not drawn), Cc1ccc(OCC(=O)NNC(=O)CCC(=O)NCc2ccccc2)cc1, CCOC(=O)NNC1CC(=O)N(c2ccc(OC)cc2)C1=O (stereo not drawn), O=C(O)CCC(=O)CCC(=O)c1ccccc1

activity, negative = inhibition, inactive:
CCC(=O)OCN1C(=O)C=CC1=O 2.64% [at 11.4 µM], C[N@+]1(CCC(=O)c2ccccc2)CC[C@H]2CC[C@H](C2)C1 -5.07% [at 11.4 µM], O=C(O)NCC1CCCCC1 (tested in a mixture with another compound) -26.5% [at 11.4 µM], Cn1c(=S)c2[nH]c(SCCN3CCCC3)nc2n(C)c1=O -16% [at 11.4 µM], CCCN(CCC)CCCNS(=O)(=O)c1cc(Br)cc2c1N(C(C)=O)CC2 -10.1% [at 11.4 µM], O=S(=O)(O)c1cc(O)c2c(N=Cc3ccccc3O)cc(S(=O)(=O)O)cc2c1 0.658% [at 11.4 µM], O=C(O)CCC(=O)c1ccc(Cl)cc1 1.22% [at 11.4 µM], CCc1ncc(CO)n1Cc1cccc2ccccc12 -11.4% [at 11.4 µM], C[C@@H]1CCC[C@H](C)N1 -0.959% [at 25.6 µM]
